Compound activity: PubChem, National Center for Advancing Translational Sciences (NCATS)
GPT2 inhibitor: Primary qHTS assay for inhibitors of Glutamate pyruvate transaminase 2 (GPT2); Potency, µM (series often up to 57.7 µM), without a hit: at the highest dose activity change, negative = inhibition, usual class: inhibitors; 100,000 tested, 0.25% active; AID 1671188, 2021; Alanine aminotransferase 2 (Homo sapiens), Q8TD30; Recombinant GPT2, coupled pyruvate oxidase/HRP Amplex Red fluorescence; also: nearly all actives have a fitted effect of over 60% in size
Target sequence (Q8TD30 whole entry, looked up): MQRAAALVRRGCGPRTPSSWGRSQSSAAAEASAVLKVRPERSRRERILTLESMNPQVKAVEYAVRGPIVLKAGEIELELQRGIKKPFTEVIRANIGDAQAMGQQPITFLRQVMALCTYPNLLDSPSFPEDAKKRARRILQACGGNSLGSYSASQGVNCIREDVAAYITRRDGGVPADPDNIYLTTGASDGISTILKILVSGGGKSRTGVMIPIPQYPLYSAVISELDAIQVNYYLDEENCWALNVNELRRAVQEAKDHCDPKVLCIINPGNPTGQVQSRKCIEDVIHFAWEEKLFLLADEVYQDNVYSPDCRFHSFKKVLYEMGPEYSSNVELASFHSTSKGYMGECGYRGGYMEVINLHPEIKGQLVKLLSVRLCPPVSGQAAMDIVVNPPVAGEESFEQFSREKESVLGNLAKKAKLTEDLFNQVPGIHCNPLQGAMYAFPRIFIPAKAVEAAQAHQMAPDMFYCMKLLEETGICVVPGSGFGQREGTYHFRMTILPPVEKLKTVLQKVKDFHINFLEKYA
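Recombinant GPT2 (10ng/uL) with 250uM a-KG and 2mM L-alanine, 30 min at room temperature, in HEPES pH 7.5 buffer. Pyruvate detected by pyruvate oxidase/HRP/Amplex Red fluorescence after 30 min in the dark; AOA (50uM) as positive control.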
hNpr1 antagonist: Natriuretic polypeptide receptor (hNpr1) antagonism - Primary qHTS. Atrial natriuretic peptide receptor 1 (Homo sapiens), P16066. HEK293 hNpr1 GloSensor cGMP, ANP-stimulated luminescence. Potency, µM (series often up to 46.3 µM), for the others: at the highest dose activity change, negative = inhibition, actives largely listed as inhibitors. 76,000 tested, 1.6% active. AID 1347048, 2019; calls by dose curve; also: nearly all actives have a fitted effect of over 60% in size
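Compound pre-incubated 30 min at room temperature on GloSensor-loaded HEK293 cells stably carrying hNpr1 and the pGS-40F cGMP biosensor. Stimulation uses hNppA at 0.1 nM final; luminescence is taken at baseline and 20 min post-agonist.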
FLuc inh: Firefly luciferase inhibition profiling of diverse chemical library using quantitative high-throughput screening; Potency, µM (series often up to 115 µM), hits mostly inhibitors; 76,000 tested, 2.5% active; purified P. pyralis luciferase, luminescence, biochemical; AID 1347043, 2019; also: nearly all actives have a fitted effect of over 65% in size
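Cell-free enzyme assay, 10nM P. pyralis luciferase, luciferin and ATP each at 10uM. Inhibition profiled over a 6-point titration, read as luminescence.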
NIH3T3 tox: Cytotoxic Profiling in NIH 3T3 Cell Line of Diverse Libraries Using Quantitative High-Throughput Screening. NIH 3T3 viability, CellTiter-Glo ATP luminescence, 48-72 h. Potency, µM (series often up to 96.7 µM), without a hit: at the top dose activity change, negative = cytotoxicity, usual class: inhibitors. 94,000 tested, 4.3% active. AID 1345082, 2018; also: nearly all actives have a fitted effect of over 55% in size
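Viability of NIH 3T3 cells after 48 or 72 hr compound treatment at 37 °C was assessed by CellTiter-Glo, with luminescence imaged following a 10 min room-temperature step.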
HEK cytotox: Cytotoxic Profiling in HEK 293 Cell Line of Diverse Libraries Using Quantitative High-Throughput Screening; HEK 293 viability, ATP luminescence (CellTiter-Glo), 48-72 h; Potency, µM (series often up to 115 µM), inactives show at the top dose activity change, negative = cytotoxicity, usual class: inhibitors; 94,000 tested, 6.6% active; also: nearly all actives have a fitted effect of over 60% in size
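Pintool-delivered compounds were incubated with HEK 293 cells (250 cells/well) at 37 degree Celsius for 48 or 72 hr. ATP-dependent luminescence (CellTiter-Glo) then reported remaining viable cells.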
Starred values were filed as active, the others as inactive; i = inactive; ? = inconclusive; . = no result shown; [ ] = another dose, or the depositor's remark. An excerpt weighted towards active compounds, which were near 10% of everything screened. Unless noted, calls follow the shape of the dose curve; as a rule, active = well fitted curve in the direction sought with a large enough effect; inconclusive = small, poorly fitted or top-dose-only effect, or another doubt; inactive = no such curve, though single readings can be large; an effect the other way counts as inactive or inconclusive. % is scaled to controls: 0 for no effect and ±100 for the full control effect; potency is read from the fitted curve at half-maximal effect.

SMILES	GPT2 inhibitor	hNpr1 antagonist	FLuc inh	NIH3T3 tox	HEK cytotox
Cc1ccc(CNC(=O)c2ccc3c(c2)CN(C2CCC2)CCO3)cc1	-3%	-1%	i	-16%	-18%
COc1cccc([S+](=O)([O-])N2CCC3(CC2)NC(=O)c2ccccc2O3)c1	-10%	?	i	?	40µM*
COc1ccccc1-c1ncc2c(n1)OCCN(Cc1ccc(F)cc1F)C2=O	-17%[88.5 µM]	-3%[70.6 µM]	i	?	-35%[172 µM]
CN1CC2(CCCN(CC3CC3)C2)c2cc(C(=O)Nc3ccn(C)n3)ccc21 (stereo not given)	i	2%[70.6 µM]	i	-13%[138 µM]	?
CCCCn1c(=O)c(C(=O)NCc2ccccn2)nc2cccnc21	i	.	.	?	-1%[172 µM]
Cc1nc(N2CCN(C(=O)c3ccccc3)CC2)cc(C(F)(F)F)n1	-1%	-1%	i	-10%	-3%
CN(C)C[C@@H]1CN(Cc2ccccn2)C[C@H]1NC(=O)c1ccc(Cl)s1	i	-1%	i	-9%	79µM*
COc1ccc(CNC(=O)[C@@H](C)C2CC[C@@]3(C)CC[C@H](NC(=O)COc4ccccc4)[C@@H](C)[C@@H]3[C@H]2O)cc1 (stereo not given in full)	i	?	i	32µM*	22µM*
O=C(O)CCC(=O)N1Cc2[nH]cnc2C[C@H]1c1nc(-c2ccc(OC(F)(F)F)cc2)no1	-2%	5%	i	-12%	2%
CC1=C[C@@H](CNC(=O)Nc2ccc(Cl)cc2)[C@H](C(C)C)C[C@H]1CC(=O)N(C)Cc1cccnc1	3%	?	i	?	?
Cc1ccc(CN2CCCCCCNC(=O)CC2c2ccccc2)s1 (stereo not given)	i	-15%	i	?	40µM*
CCN1CCN(CCN2CC3(CCN(C(=O)c4ccc(C)nc4)CC3)OC2=O)CC1	-7%[11.5 µM]	3%	i	1%	-10%
CN(Cc1ccccc1)C(=O)CC1CCCN(c2cnn(C)c(=O)c2)C1 (stereo not given)	i	9%	i	-15%	-26%
c1cc(-c2cc(-c3ccncc3)c3cncn3c2)c2[nH]ncc2c1	-30%[88.5 µM]	-24%[70.6 µM]	i	-45%[138 µM]	-45%[172 µM]
CC(C)Oc1cccc(-c2nc(C(=O)NCc3ccco3)cs2)c1	-6%	-22%	?	?	?
O=C(NC1CC1)c1cn2cc(-c3ccccc3)sc2n1	i	.	.	?	?
Cn1nccc1C(=O)N1CCCN(Cc2ccncc2)C(c2ccccc2)CC(=O)NCC1 (stereo not given)	i	4%	i	-3%	-2%
Cc1ccc(C2Cn3nnc(C(=O)N4CCC(C(=O)NCCC5=CCCCC5)CC4)c3CO2)cc1 (stereo not given)	i	-1%	10µM*	i	10%
Cc1ccc([S+](=O)([O-])N2CCCC(C(=O)N3CCC(c4nc5ncccc5[nH]4)CC3)C2)cc1 (stereo not given)	i	.	.	?	50µM*
CC1(C)[C@H](Cc2cc(COc3ccccc3)on2)C[C@@H]1NC(=O)COc1ccccc1	-9%[88.5 µM]	?	i	63µM*	50µM*
O=C1c2cnc(-c3cccnc3)nc2OCCN1Cc1ccccc1	i	-6%[70.6 µM]	i	-17%[138 µM]	?
O=[S+]([O-])(Nc1cccnc1)c1ccc2c(c1)OCCN(Cc1cncc(F)c1)C2	-4%[88.5 µM]	6%[70.6 µM]	i	45µM*	-9%[172 µM]
O=c1cc(-c2ccncc2)oc2c(-c3cccc(O)c3)nccc12	4%[88.5 µM]	3%[70.6 µM]	i	22µM*	?
O=C(c1ccco1)N1CCC(N2CCCC(C(=O)N3CCCC3)C2)CC1 (stereo not given)	1%	4%	i	-1%	i
C[C@H]1CCCN1C(=O)c1nnc(COc2cccc(C(F)(F)F)c2)n1-c1cccnc1	i	0%[70.6 µM]	i	100µM*	?
